From PubChem
Shown are actives, neighbours in structure and some others; about 1.3% of the full set was active somewhere.
Pin1 inh = qHTS Assay to Find Inhibitors of Pin1; Peptidyl-prolyl cis-trans isomerase NIMA-interacting 1 (Homo sapiens), Q13526; Pin1 FP peptide displacement, HiFluor488, 10 min; Potency, µM (top dose mostly 115 µM), inactives show at the top dose activity, negative = inhibition, actives largely listed as inhibitors; 390,000 tested, 0.009% active; AID 504891, 2011; active = well fitted inhibition curve with a large enough effect in the polarisation, with a control signal flat, not every such curve was filed as active; inconclusive = small, poorly fitted or top-dose-only effect, or effect the other way, or a change in a side signal; inactive = no such curve, though single readings can be large or run the other way; the % refers to the polarisation; note: potency is the fitted concentration of half-maximal effect
KAT2A inh = qHTS Assay for Inhibitors of GCN5L2. Histone acetyltransferase KAT2A (Homo sapiens), Q92830. GCN5L2 HAT assay, ThioGlo1 CoA-SH fluorescence. Potency, µM (series often up to 58.9 µM), without a hit: top-dose activity change, negative = inhibition, hits mostly inhibitors. 390,000 tested, 0.21% active. AID 504327, 2011; note: potency is the fitted concentration of half-maximal effect
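Free CoA generated was detected with ThioGlo1 (50uM) fluorescence at Ex340nm/Em540nm, read immediately and after 20 min at room temperature. Enzyme, 20 nM in HEPES pH 7.5 buffer, saw compounds 15 min before adding 75uM H3(1-25) peptide and 70uM acetyl-CoA.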
GALK inh = qHTS Assay for Inhibitors of Human Galactokinase (GALK) | P51570 | Purified GALK, Kinase-Glo residual ATP luminescence | Potency, µM (series often up to 57.5 µM), for the others: at the highest dose activity change, negative = inhibition, hits mostly inhibitors | 270,000 tested, 0.007% active | AID 1868, 2009; note: potency is the fitted concentration of half-maximal effect
Target sequence (P51570 whole entry, looked up): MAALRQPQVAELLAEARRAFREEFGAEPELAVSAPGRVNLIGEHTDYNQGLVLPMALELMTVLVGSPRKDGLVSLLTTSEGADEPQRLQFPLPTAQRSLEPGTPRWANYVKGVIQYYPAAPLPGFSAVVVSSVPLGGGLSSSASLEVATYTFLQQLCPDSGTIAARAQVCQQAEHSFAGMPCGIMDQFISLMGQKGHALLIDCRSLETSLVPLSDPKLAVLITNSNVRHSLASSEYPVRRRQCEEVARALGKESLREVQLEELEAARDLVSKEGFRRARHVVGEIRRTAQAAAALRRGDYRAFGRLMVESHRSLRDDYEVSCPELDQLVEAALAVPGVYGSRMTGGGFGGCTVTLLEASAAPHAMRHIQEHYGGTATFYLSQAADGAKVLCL
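GALK at 5 nM final was combined with compound, 35 uM ATP and 100 uM galactose in HEPES pH8.0 with MgCl2 and DTT. The reaction ran one hour at room temperature before luminescent ATP detection.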
Giardia killer = Small Molecules that selectively kill Giardia lamblia: qHTS; activity change, % at 7.66 µM, hits read low; Giardia lamblia trophozoite viability; 340,000 tested, 0.15% active; in the data active = activity change below about -80%; inconclusive = between about -30% and that limit;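 note: parasites exposed to compound for two days anaerobically before the ATP read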
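ATP-content bioluminescence gauges trophozoite survival. Cells (100/well) receive compound and incubate anaerobically for 48 hrs at 37 deg C; detection reagent follows for 15-30 min at room temperature.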
TrxR1 substrate = qHTS Assay for Substrates of Mammalian Selenoprotein Thioredoxin Reductase 1 (TrxR1): qHTS; Thioredoxin reductase 1, cytoplasmic (Rattus norvegicus), O89049; purified TrxR1 substrate turnover, NADPH consumption readout; Potency, µM (top dose mostly 114 µM), inactives show at the top dose activity change, negative = substrate turnover; 390,000 tested, 0.01% active; AID 588456, 2011; note: potency is the fitted concentration of half-maximal effect; nearly all actives have a fitted effect of over 50% in size
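Rat TrxR1, dispensed at 90 nM, was prereduced with 400 uM NADPH (final) for 5 min at ~22 deg C, then incubated with compound 15 min before 400 uM selenite. A first-read NADPH fluorescence drop versus no-compound background flagged substrates.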
TrxR1 inh = qHTS Assay for Inhibitors of Mammalian Selenoprotein Thioredoxin Reductase 1 (TrxR1): qHTS. 390,000 tested, 1% active. Potency, µM (top dose mostly 114 µM), for inactives: at the top dose activity change, negative = inhibition, actives largely listed as inhibitors. recombinant rTrxR1, NADPH fluorescence consumption, selenite substrate. AID 588453, 2011; note: potency is the fitted concentration of half-maximal effect; nearly all actives have a fitted effect of over 65% in size
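Rat TrxR1 (90 nM in the dispensed reagent) was pre-reduced with 400 uM NADPH for 5 min at room temperature, then incubated with compound for 15 min. After 400 uM selenite was added, NADPH fluorescence (Ex 340/Em 450 nm) was followed for 8 min.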
An asterisk follows results filed as active; ? = inconclusive; / = no result shown; ! = a repeat was not active; [ ] = remark or other dose. Unless noted, calls come from the whole dose curve; as a rule, active = well fitted curve in the direction sought with a large enough effect; inconclusive = small, poorly fitted or top-dose-only effect, or another doubt; inactive = no such curve, though single readings can be large; an effect the other way counts as inactive or inconclusive. % is set by controls: 0 for no effect and ±100 for the full control effect.

SMILES	Pin1 inh	KAT2A inh	GALK inh	Giardia killer	TrxR1 substrate	TrxR1 inh
CN1CCN(C2=C(NS(=O)(=O)c3ccccc3)C(=O)c3ccccc3C2=O)CC1	-12%	-2%	3%	-1	-11%	-33%
CN(Cc1cccs1)c1ncnc2ccc(-c3ccc4cnn(C)c4c3)cc12	7%	/	/	/	/	/
Nc1cccc2c1C(=O)N(C(=O)/C=C/c1cccc(Br)c1)C2=O	?	-18%	-13%	36	8%	20µM*
O=C(Nc1ccccc1)c1nc(S(=O)(=O)Cc2ccccc2F)ncc1Cl	/	/	/	/	9%	?
Cc1cccc(N2C(=O)CC(Sc3ncn[nH]3)C2=O)c1 (stereo not given)	?	-10%	0%	9	-4%	20µM*
COc1ccccc1N1C(=O)CC(Sc2nccc(C)n2)C1=O (stereo not given)	-2%	-4%	0%	-10	-1%	-16%
COc1cc(NS(=O)(=O)c2ccc(NC(=S)NC(=O)/C=C/c3ccco3)cc2)ncn1	?	-5%	6%	-8	-17%	56µM*
CCOc1ccc(CC(=O)NCCc2csc(-c3ccc(C(F)(F)F)cc3)n2)cc1	-3%	-4%	/	/	10%[57.1 µM]	37%[57.1 µM]
Cn1ccsc1=NC(=O)c1ccc([N+](=O)[O-])o1	?	?	-7%	-93*	-11%	?
COc1ccc(C2c3c(ncn(Cc4ccco4)c3=N)Oc3ccc4ccccc4c32)cc1 (stereo not given)	28%	-21%	0%	-16	1%	16%[0.0914 µM]
Cc1cc(Cl)nc2ccccc12	/	/	/	/	4%	14%[0.0914 µM]
COc1ccc2ccc(O)c(CN(C)CC(=O)Nc3ccccc3C(F)(F)F)c2c1	-2%	-7%	1%	7	-6%[57.1 µM]	8.9µM*
O=C1CNC(=O)/C1=C\c1ccc(O)cc1	1%	1%	1%	2	?	20µM*
O=[S+]([O-])(c1ccc2c(c1)OCCO2)N1CCN([S+](=O)([O-])c2ccc(F)cc2Br)CC1	-1%	/	/	/	/	/
N#CC1=C(S)N(c2ccccc2)C(c2ccc(-c3cccc(Cl)c3)o2)NC1=O (stereo not given)	5%	-11%	-7%	-15	-4%	40µM*
N=c1c(S(=O)(=O)c2ccccc2)cc2c(=O)n3ccccc3nc2n1Cc1ccco1	?	?	0%	-8	47%	?
CN1CCN(c2ncc3nc(CCc4ccccc4)c(=O)n(Cc4ccc(F)cc4)c3n2)CC1	/	-13%	/	/	/	/
COc1ccc(CN(C(=O)/C=C/c2ccco2)C2CCS(=O)(=O)C2)cc1OC (stereo not given)	2%	-5%	-3%	-7	-12%	16µM*
O=C(c1ccccc1)n1c(=O)c(F)cn(COCCBr)c1=O	-4%	-2%	7%	14	9%	45µM*
CN(CCOC(=O)/C=C/c1ccco1)Cc1ccccc1	?	-6%	0%	11	-1%	45µM*
O=C(CCN1CCC2CCC(C2)C1)c1ccc(F)cc1 (stereo not given)	6%	/	/	-9	7%[11.4 µM]	1.6µM*
CC(=O)/C(=C/c1ccccc1)C(=O)Nc1ccccc1C	-1%	-6%	-5%	-5	-1%	25µM*
CCOC(=O)C(NC(=O)CCl)(Nc1sc(C)c(CC)c1C#N)C(F)(F)F (stereo not given)	-6%	4%	2%	28	-6%	56µM*
